Reference: PubChem BioAssay
“And” between values parts separate entries of the source, which are not always exact repeats. Identical values can stand only once. The source made the active and inactive calls. Rule as the data show it, unless noted: active = inhibition above about 80%; inactive = the rest.

How the values were obtained:
[1] = galactose survival enhancers in mitochondrial complex I cybrids – cell-based, galactose medium, ATP luminescence, primary screen (AID 1645843;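 active = z-score of at least 1.8 in each of two replicates, scored against plate mean and spread of sample wells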;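 also: positive z means more ATP and so rescue of galactose-driven cybrid death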); conditions: complex I mutant cybrid cells, 72 h, stronger effect = higher value
[2] = growth inhibition, single agent or in combination, cell-based, chromothripsis tumors, cisplatin or BGB combos (AID 1671449); conditions: LFS_MB_P medulloblastoma cells;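 also: cells exposed for 96 hours; 0% = vehicle DMSO and 100% = killing by high DMSO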
[3] = growth inhibition, single agent and combos, cell-based, chromothripsis tumors, cisplatin or BGB combos (AID 1671450); conditions: HDN33 neuroblastoma cells, stronger effect = higher value;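 also: cells exposed to compound for four days; 0% = vehicle DMSO and 100% = cell killing by high DMSO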
[4] = growth inhibition, single agents and combos, ICB984, cell-based, cisplatin or BGB combos, synergistic combos for chromothripsis tumors (AID 1671451; call rule not given here;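 also: cells exposed for 96 hours before readout; 0% = vehicle DMSO and 100% = killing by high DMSO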); conditions: ICB984 medulloblastoma cells, drug combinations, stronger effect = higher value
[5] = growth inhibition, single agents and combos, LFS_MB_1R, cell-based, cisplatin or BGB combos, synergistic combos for chromothripsis tumors (AID 1671452); conditions: LFS_MB_1R medulloblastoma cells, stronger effect = higher value;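 also: cells exposed for 96 hours before readout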
[6] = growth inhibition, single agents and combos, HTB85, cell-based, BGB or cisplatin IC20 combos, synergistic combos for chromothripsis tumors (AID 1671453); conditions: HTB85 osteosarcoma cells, drug combinations, stronger effect = higher value;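 also: cells exposed for 96 hours before readout; 0% = vehicle DMSO and 100% = high DMSO killing control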
[7] = growth inhibition, single agents and combos, CRL2098, cell-based, BGB or cisplatin IC20 combos, synergistic combos for chromothripsis tumors (AID 1671454); conditions: CRL2098 osteosarcoma cells, drug combinations, stronger effect = higher value;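 also: cells exposed for 96 h before readout; 0% = vehicle DMSO and 100% = killing by high DMSO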
[8] = growth inhibition, single agents and combos, HD-MB03, cell-based, BGB or cisplatin IC20 combos, synergistic combos for chromothripsis tumors (AID 1671455; in the data active = inhibition above about 83%;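 also: 0% = vehicle DMSO and 100% = high DMSO as cytotoxic control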); conditions: HD-MB03 medulloblastoma cells, stronger effect = higher value
[9] = growth inhibition, single agents and combos, UWB1.289, cell-based, BGB or cisplatin combos, synergistic combos for chromothripsis tumors (AID 1671456); conditions: UWB1.289 ovarian carcinoma cells, stronger effect = higher value;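 also: cells exposed to compound for four days; 0% = vehicle DMSO and 100% = killing by high DMSO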
[10] = growth inhibition, single agents and combos, LFS_MB_2R, cell-based, cisplatin combos, synergistic combos for chromothripsis tumors (AID 1671457); conditions: LFS_MB_2R medulloblastoma cells, stronger effect = higher value;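 also: cells exposed to compound for four days before readout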
[11] = growth inhibition, MDA-MB-436, cell-based, BGB or cisplatin combos, synergistic combos for chromothripsis tumors (AID 1671458; call rule not given here;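 also: cells exposed for 96 hours; 0% = vehicle DMSO and 100% = killing by high DMSO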); conditions: MDA-MB-436 breast carcinoma growth inhibition, drug combinations, stronger effect = higher value
[12] = UWB1.289_BRCA1 ovarian cancer growth, cell-based, BGB or cisplatin combinations (AID 1671459); conditions: UWB1.289 BRCA1 ovarian carcinoma, drug combinations, stronger effect = higher value
[13] = drug combination toxicity in non-malignant astrocytes – cell-based, BGB or cisplatin IC20 combos, cytotoxicity control for chromothriptic childhood tumor combination screen (AID 1671460); conditions: Human astrocytes, viability inhibition, drug combinations, at 0.5 µM, stronger effect = higher value;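 also: cells exposed to compounds for 96 hours before viability readout; 0% = vehicle and 100% = killing control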
[14] = BT084 cell growth, single and combined drugs, ICGC_MB145, cisplatin and BGB IC40 combos (AID 1671461); conditions: BT084 medulloblastoma cells, drug combinations, stronger effect = higher value;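 also: cells exposed to drugs for 96 hours; 0% = vehicle DMSO and 100% = high DMSO full killing control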
[15] = RCMB18 cell growth, single agent and combined, cisplatin and BGB IC40 combos (AID 1671462); conditions: RCMB18 medulloblastoma cells, stronger effect = higher value;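 also: cells exposed to compound for four days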
[16] = CRL1545 cell growth, single agent and combined, cisplatin and BGB IC20 combos (AID 1671464); conditions: CRL1545 osteosarcoma cells, stronger effect = higher value;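 also: cells exposed to compound for 96 hours before readout; 0% = vehicle DMSO and 100% = high DMSO killing control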
[17] = measured here: combination with BGB IC40, at 0.05 µM
[18] = measured here: with BGB IC20 combination, at 0.5 µM
[19] = measured here: with cisplatin IC20 combination, at 0.5 µM
[20] = measured here: combination with cisplatin, at 0.5 µM
[21] = measured here: combination with cisplatin, at 5 µM

Compound: c1ccc(-c2nccn2Cc2nc(-c3ccccn3)no2)cc1
- z-score [1]: 1.27 (inactive)

Compound: CCC(C)C(c1nc(C(C)C)no1)N1Cc2ccccc2C1=O (stereo not given)
- z-score [1]: -0.17 (inactive)

Compound: O=c1[nH]c(=S)[nH]c(/N=C/c2ccccc2)c1N=Cc1ccccc1
- inhibition ([2]; at 0.5 µM, stronger effect = higher value): 10.8% (inactive) and -1.11% (inactive)
- inhibition ([2]; measured here: combination with BGB IC20, at 0.005 µM): 7.44% and 1.3%
- inhibition ([2]; measured here: combination with BGB IC40, at 0.005 µM): -16.5% and -26.2%
- inhibition [2, 17]: 0.419% and 2.63%
- inhibition ([2]; measured here: combination with cisplatin, at 0.5 µM, stronger effect = higher value): 24.4% and -35.7%
- inhibition ([2]; measured here: combination with cisplatin, at 5 µM, stronger effect = higher value): -12.6% and -19.3%
- inhibition ([3]; BGB combo, at 5 µM): -34% and -42.2%
- inhibition ([3]; at 0.5 µM): -32.1% (inactive) and -19.5% (inactive)
- inhibition ([3]; cisplatin combo, at 5 µM): -21.4% and -48.2%
- inhibition [3, 18]: -30.4% and -16.3%
- inhibition [3, 19]: -42.2% and -15.7%
- inhibition ([3]; single agent, at 5 µM): -37.4% and -37%
- inhibition ([4]; BGB IC20 combo, at 0.005 µM): 1.63% and -15.3%
- inhibition ([4]; BGB IC40 combo, at 0.005 µM): -50.4% and 4.14%
- inhibition ([4]; BGB IC40 combo, at 0.05 µM): -19.4% and -32.8%
- inhibition ([4]; at 0.5 µM): -11.2% (inactive) and -6.96% (inactive)
- inhibition ([4]; cisplatin combo, at 0.05 µM): -22.8% and -39.7%
- inhibition ([4]; cisplatin combo, at 0.5 µM): -24.4% and 3.72%
- inhibition ([4]; cisplatin combo, at 5 µM): -19.7% and -8.53%
- inhibition ([4]; measured here: 5 uM single agent, at 5 µM): -28.4% and -9.24%
- inhibition ([5]; at 0.5 µM): -24.3% (inactive) and -5.83% (inactive)
- inhibition [5, 17]: -16.1% and -5.8%
- inhibition [5, 20]: -52.1% and -29.6%
- inhibition [5, 21]: -67.9% and -16.8%
- inhibition ([6]; at 0.5 µM): -24.2% (inactive) and -31.7% (inactive)
- inhibition ([6]; measured here: with BGB IC20, at 0.5 µM): -36.7% and -29.2%
- inhibition ([6]; measured here: with BGB IC20, at 5 µM): -72.3% and -10.6%
- inhibition ([6]; measured here: with cisplatin IC20, at 0.5 µM): -17.7% and -30.3%
- inhibition ([6]; measured here: with cisplatin IC20, at 5 µM): -46.1% and -5.16%
- inhibition ([6]; single agent, at 5 µM): -26.4% and -23.9%
- inhibition ([7]; at 0.5 µM): -71.1% (inactive) and -62.3% (inactive)
- inhibition ([7]; measured here: combination with BGB at IC20, at 0.5 µM): -91.5% and -60.8%
- inhibition ([7]; measured here: combination with cisplatin at IC20, at 0.5 µM): -66.2% and -85.1%
- inhibition ([8]; at 0.5 µM): -16.3% (inactive) and -12.6% (inactive)
- inhibition ([8]; measured here: combo with BGB at IC20, at 0.5 µM): -14.6% and -13.1%
- inhibition ([8]; measured here: combo with cisplatin at IC20, at 0.5 µM): -24.1% and -18.2%
- inhibition ([9]; at 0.5 µM): -10.1% (inactive) and -11.6% (inactive)
- inhibition ([9]; measured here: inhibition with BGB combination, at 0.05 µM): -8.71% and -6.64%
- inhibition ([9]; measured here: inhibition with cisplatin combination, at 0.05 µM): -18.2% and -17.6%
- inhibition ([10]; at 0.5 µM): -2.17% (inactive) and -7.03% (inactive)
- inhibition [10, 20]: 4.09% and -15.4%
- inhibition [10, 21]: -75.4% and -34.5%
- inhibition ([11]; at 0.5 µM): -13.4% (inactive) and -8.5% (inactive)
- inhibition ([11]; measured here: BGB combination, at 0.5 µM): -4.77% and -3.51%
- inhibition ([11]; measured here: BGB combination, at 5 µM): -0.125% and 9.68%
- inhibition ([11]; measured here: cisplatin combination, at 0.5 µM): -26% and -20.1%
- inhibition ([11]; measured here: cisplatin combination, at 5 µM): -13.5% and -24.6%
- inhibition ([12]; BGB combination, concentration series, at 5 µM): -20.1% and -21%
- inhibition ([12]; at 0.5 µM): -11.1% (inactive) and -17.6% (inactive)
- inhibition ([12]; cisplatin combination, concentration series, at 5 µM): -0.543% and -15.8%
- inhibition [13]: -14.7% (inactive) and -11.3% (inactive)
- inhibition ([13]; measured here: combo with BGB IC20): -6.75% and -6.18%
- inhibition ([13]; measured here: combo with cisplatin IC20): -39.7% and -17.5%
- inhibition ([14]; at 0.5 µM): -0.252% (inactive) and 5.93% (inactive)
- inhibition ([14]; cisplatin combination, at 0.5 µM): -5.14% and -7.54%
- inhibition ([14]; cisplatin combination, at 5 µM): -2.96% and -198%
- inhibition ([14]; measured here: BGB IC40 combination 0.05 uM, at 0.05 µM): 11.6% and -6.05%
- inhibition ([14]; single agent, at 5 µM): -8.91% and -10.5%
- inhibition ([15]; at 0.5 µM): -27.2% (inactive) and -2.36% (inactive)
- inhibition ([15]; cisplatin combo, at 5 µM): -73.6% and -65.6%
- inhibition ([15]; measured here: BGB IC40 combination, at 0.05 µM): -4.14% and 6.35%
- inhibition [15, 20]: -76.9% and 2.66%
- inhibition ([15]; single agent, at 5 µM): -10.2% and -0.506%
- inhibition ([16]; at 0.5 µM): -63.6% (inactive) and -4.77% (inactive)
- inhibition [16, 18]: -46.4% and -22.1%
- inhibition [16, 19]: -76% and 2.34%
- inhibition ([16]; single agent, at 0.05 µM): -68.7% and -41.2%
- inhibition ([16]; single agent, at 5 µM): -27.1% and -36.4%
